From the supplement of paper PMC10849652
About 8,800 targets were measured; listed, in parts, are those with a hit and a random draw of the rest. About 0.5% of all pairs of compound and target were hits.

Experiments:
Experiment in all cases: log2 fold change, soluble protein after heating vs DMSO (PISA); higher = thermal stabilisation; K562 lysate, 10 uM; active = over 0.2 and 3.5 SD of the protein, either way, in both replicates (recomputed)
[1] = compound: Cc1cn(-c2cc(NC(=O)c3ccc(C)c(Nc4nccc(-c5cccnc5)n4)c3)cc(C(F)(F)F)c2)cn1 [nilotinib]
Method in brief: (§1)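 Dounce homogenisation of K562 pellets in PBS pH 7.4 with 1 mM MgCl2 produced a crude extract, used at 1 mg/mL protein. Exposure to 10 μM compound lasted 30 min, and aliquots were then heated for 3 min across 48°C-58°C, pooled and brought to 0.5% NP-40 at 4°C. The supernatant after 21,000xg for 90 min was quantified by TMTpro 16plex LC-MS/MS with channel sums equalised. Duplicate values are given as log-two fold change in thermal stability relative to solvent controls.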

[2] = compound: Cc1nc(Nc2n[nH]c3c2CN(C(=O)N[C@H](CN(C)C)c2ccccc2)C3(C)C)c2sccc2n1
Method in brief: as §1

[3] = compound: Cc1nc(Nc2ncc(C(=O)Nc3c(C)cccc3Cl)s2)cc(N2CCN(CCO)CC2)n1 [dasatinib]
Method in brief: as §1

[4] = compound: Cc1ncc(-c2ccnc(Nc3ccc(S(C)(=O)=O)cc3)n2)n1C(C)C
Method in brief: as §1

[5] = compound: Cn1cc(-c2ccc3c(c2)CCN3C(=O)Cc2cccc(C(F)(F)F)c2)c2c(N)ncnc21
Method in brief: as §1

[6] = compound: Cn1cc(CNCC2CCN(c3ncc(C(=O)NO)cn3)CC2)c2ccccc21 [quisinostat]
Method in brief: as §1

[7] = compound: Cn1cncc1[C@@](N)(c1ccc(Cl)cc1)c1ccc2c(c1)c(-c1cccc(Cl)c1)cc(=O)n2C [tipifarnib]
Method in brief: as §1

[8] = compound: NC(=O)Nc1cc(-c2cccc(F)c2)sc1C(=O)N[C@H]1CCCNC1
Method in brief: as §1

[9] = compound: NC(=O)c1cnc(N[C@@H]2CCCC[C@@H]2N)nc1Nc1cccc(-n2nccn2)c1
Method in brief: as §1

[10] = compound: NC1(c2ccc(-c3nc4ccn5c(=O)[nH]nc5c4cc3-c3ccccc3)cc2)CCC1
Method in brief: as §1

Sequence of UniProt Q6UWP2 (Q6UWP2 whole entry, looked up): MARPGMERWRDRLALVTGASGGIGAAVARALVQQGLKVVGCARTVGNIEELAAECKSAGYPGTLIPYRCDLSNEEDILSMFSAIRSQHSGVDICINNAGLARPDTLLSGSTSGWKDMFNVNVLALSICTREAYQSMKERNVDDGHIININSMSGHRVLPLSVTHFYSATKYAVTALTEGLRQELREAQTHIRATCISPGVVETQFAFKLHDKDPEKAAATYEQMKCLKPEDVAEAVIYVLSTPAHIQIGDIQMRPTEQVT
Sequence of UniProt Q96DG6 (Q96DG6 whole entry, looked up): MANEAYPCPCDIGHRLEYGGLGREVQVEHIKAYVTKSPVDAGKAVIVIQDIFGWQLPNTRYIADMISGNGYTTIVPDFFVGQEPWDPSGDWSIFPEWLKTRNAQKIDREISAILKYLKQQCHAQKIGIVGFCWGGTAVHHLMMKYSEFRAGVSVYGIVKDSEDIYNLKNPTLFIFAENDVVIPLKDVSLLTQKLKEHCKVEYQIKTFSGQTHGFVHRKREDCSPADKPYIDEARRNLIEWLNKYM
Sequence of UniProt O75153 (O75153 whole entry, looked up): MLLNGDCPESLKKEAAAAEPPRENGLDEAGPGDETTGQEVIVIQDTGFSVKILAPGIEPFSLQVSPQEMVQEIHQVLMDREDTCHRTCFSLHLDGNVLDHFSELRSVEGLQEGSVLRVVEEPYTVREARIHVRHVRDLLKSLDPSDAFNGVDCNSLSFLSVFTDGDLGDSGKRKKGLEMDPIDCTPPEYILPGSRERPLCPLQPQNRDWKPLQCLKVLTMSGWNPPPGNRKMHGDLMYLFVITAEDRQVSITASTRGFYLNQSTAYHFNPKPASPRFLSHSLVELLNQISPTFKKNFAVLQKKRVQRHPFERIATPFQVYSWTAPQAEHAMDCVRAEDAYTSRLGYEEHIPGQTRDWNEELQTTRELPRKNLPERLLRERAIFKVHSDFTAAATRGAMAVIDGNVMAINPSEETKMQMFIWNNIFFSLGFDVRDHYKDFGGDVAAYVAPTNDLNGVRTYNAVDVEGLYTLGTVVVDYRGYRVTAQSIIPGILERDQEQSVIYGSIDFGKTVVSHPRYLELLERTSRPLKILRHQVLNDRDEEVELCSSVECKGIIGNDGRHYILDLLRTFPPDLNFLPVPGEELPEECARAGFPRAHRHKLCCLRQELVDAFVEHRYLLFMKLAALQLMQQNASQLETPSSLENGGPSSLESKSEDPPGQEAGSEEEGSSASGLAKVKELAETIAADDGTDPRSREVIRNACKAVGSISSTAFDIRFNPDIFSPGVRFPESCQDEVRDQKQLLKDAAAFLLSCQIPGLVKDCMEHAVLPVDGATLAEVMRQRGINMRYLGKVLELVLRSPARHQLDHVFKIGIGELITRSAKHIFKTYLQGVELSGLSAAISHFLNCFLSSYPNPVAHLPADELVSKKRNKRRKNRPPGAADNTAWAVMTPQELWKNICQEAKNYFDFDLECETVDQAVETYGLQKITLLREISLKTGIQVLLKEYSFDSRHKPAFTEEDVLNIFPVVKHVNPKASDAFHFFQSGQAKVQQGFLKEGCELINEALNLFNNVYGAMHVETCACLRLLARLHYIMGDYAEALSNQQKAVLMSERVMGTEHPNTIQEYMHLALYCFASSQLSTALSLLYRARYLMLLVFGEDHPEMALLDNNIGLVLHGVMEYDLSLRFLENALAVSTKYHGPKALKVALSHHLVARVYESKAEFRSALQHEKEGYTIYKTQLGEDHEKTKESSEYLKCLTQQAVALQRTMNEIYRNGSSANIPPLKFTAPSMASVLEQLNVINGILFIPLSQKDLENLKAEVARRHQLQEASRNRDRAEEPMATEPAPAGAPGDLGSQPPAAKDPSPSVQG
Sequence of UniProt Q14203 (Q14203 whole entry, looked up): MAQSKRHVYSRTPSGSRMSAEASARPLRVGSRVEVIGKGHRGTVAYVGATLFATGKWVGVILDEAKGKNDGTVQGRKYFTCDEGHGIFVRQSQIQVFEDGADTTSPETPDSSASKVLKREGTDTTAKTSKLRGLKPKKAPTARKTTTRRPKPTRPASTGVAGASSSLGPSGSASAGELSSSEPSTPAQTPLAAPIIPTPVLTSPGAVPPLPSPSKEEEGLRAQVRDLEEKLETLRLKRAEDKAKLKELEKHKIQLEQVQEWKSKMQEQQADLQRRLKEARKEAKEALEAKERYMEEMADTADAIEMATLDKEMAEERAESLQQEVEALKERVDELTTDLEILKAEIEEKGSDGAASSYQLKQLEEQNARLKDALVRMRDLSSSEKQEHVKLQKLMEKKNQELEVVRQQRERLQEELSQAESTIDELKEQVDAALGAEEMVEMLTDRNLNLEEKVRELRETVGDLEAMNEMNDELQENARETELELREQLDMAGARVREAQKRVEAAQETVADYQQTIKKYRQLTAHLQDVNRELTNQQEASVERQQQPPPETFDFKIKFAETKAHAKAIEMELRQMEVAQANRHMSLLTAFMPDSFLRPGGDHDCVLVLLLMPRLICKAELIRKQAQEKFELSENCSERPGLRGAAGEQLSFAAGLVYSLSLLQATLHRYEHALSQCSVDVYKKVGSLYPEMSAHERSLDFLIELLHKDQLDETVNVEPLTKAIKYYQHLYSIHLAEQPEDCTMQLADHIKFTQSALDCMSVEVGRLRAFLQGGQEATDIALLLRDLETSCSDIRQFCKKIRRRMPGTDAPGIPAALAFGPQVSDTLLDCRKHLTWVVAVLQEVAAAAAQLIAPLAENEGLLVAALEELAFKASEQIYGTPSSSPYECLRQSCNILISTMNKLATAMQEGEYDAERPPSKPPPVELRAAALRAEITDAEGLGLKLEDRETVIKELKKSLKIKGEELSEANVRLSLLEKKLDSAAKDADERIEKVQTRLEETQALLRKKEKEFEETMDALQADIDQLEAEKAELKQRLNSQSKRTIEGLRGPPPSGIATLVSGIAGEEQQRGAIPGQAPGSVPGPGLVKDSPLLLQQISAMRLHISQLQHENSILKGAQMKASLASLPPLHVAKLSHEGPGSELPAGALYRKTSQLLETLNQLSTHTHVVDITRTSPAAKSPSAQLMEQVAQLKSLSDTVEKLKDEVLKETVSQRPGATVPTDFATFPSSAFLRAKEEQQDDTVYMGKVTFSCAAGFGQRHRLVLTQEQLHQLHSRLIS
Sequence of UniProt Q9Y315 (Q9Y315 whole entry, looked up): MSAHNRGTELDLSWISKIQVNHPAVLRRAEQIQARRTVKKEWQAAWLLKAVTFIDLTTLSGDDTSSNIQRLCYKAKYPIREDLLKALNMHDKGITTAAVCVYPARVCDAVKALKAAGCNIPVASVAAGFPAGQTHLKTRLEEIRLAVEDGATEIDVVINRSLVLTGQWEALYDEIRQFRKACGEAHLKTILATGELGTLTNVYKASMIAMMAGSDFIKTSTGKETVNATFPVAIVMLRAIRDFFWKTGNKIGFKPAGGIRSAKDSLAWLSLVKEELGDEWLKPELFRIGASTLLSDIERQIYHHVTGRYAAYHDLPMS
Sequence of UniProt O15247 (O15247 whole entry, looked up): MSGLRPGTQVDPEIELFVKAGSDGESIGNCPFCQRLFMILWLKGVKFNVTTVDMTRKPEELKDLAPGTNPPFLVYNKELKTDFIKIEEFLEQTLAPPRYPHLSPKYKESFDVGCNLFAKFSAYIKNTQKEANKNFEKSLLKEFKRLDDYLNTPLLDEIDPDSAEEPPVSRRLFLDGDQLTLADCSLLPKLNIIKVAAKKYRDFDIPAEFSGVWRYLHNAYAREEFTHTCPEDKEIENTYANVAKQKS
Sequence of UniProt Q99704 (Q99704 whole entry, looked up): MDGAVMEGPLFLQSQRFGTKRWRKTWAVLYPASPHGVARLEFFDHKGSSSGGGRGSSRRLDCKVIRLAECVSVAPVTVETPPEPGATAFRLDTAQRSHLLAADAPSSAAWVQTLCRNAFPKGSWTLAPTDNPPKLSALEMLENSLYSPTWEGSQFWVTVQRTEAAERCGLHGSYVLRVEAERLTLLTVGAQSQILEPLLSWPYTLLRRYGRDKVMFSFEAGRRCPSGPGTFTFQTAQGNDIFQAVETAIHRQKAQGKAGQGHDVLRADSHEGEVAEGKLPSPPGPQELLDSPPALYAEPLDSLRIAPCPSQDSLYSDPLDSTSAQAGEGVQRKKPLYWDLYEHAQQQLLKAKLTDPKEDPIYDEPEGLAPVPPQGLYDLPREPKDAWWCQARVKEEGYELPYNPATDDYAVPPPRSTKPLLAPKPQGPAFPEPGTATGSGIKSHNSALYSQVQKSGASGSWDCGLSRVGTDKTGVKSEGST
Sequence of UniProt Q8WYQ5 (Q8WYQ5 whole entry, looked up): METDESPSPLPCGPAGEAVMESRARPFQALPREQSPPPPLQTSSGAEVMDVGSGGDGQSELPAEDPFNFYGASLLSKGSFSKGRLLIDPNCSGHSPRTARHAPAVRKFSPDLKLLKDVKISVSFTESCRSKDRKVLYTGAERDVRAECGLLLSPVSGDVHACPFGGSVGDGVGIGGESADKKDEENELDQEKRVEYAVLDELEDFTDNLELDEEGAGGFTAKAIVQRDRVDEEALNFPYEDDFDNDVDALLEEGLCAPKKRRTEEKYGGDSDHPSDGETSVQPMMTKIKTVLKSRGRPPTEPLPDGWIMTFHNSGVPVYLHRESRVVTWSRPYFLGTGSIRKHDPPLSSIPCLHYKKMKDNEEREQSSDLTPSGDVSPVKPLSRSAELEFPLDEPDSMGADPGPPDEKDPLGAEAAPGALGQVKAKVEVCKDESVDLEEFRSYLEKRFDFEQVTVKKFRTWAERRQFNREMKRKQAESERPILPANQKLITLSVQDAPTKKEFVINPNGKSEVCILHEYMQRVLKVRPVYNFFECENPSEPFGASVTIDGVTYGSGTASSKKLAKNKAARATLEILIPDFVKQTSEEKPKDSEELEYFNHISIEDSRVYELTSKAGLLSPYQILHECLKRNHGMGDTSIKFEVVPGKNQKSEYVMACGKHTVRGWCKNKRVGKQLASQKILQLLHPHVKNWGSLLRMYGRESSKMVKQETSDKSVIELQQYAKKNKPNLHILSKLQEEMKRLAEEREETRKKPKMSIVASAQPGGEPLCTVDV
Sequence of UniProt P61024 (P61024 whole entry, looked up): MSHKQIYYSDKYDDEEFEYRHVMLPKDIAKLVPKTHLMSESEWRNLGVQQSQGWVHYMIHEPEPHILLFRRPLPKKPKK

Row | Target | log2 fold change [1] | log2 fold change [2] | log2 fold change [3] | log2 fold change [4] | log2 fold change [5] | log2 fold change [6] | log2 fold change [7] | log2 fold change [8] | log2 fold change [9] | log2 fold change [10]
1 | CLPB isoform 2 (UniProt Q9H078) | -0.011 (inactive) | -0.003 (inactive) | 0.076 (inactive) | -0.03 (inactive) | 0.018 (inactive) | 0.008 (inactive) | -0.004 (inactive) | 0.005 (inactive) | 0.031 (inactive) | -0.016 (inactive)
2 | DOK1 (UniProt Q99704) | -0.019 (inactive) | 0.05 (inactive) | 0.014 (inactive) | -0.103 (inactive) | 0.023 (inactive) | -0.032 (inactive) | 0.048 (inactive) | 0.07 (inactive) | -0.055 (inactive) | 0.018 (inactive)
3 | CLIP1 isoform 1 (UniProt P30622) | -0.01 (inactive) | 0.01 (inactive) | 0.022 (inactive) | 0.013 (inactive) | 0.001 (inactive) | 0.008 (inactive) | 0.002 (inactive) | -0.004 (inactive) | -0.002 (inactive) | -0.002 (inactive)
4 | DDX54 isoform 2 (UniProt Q8TDD1) | 0.047 (inactive) | -0.035 (inactive) | 0.002 (inactive) | 0.019 (inactive) | 0.089 (inactive) | 0.042 (inactive) | -0.023 (inactive) | 0.021 (inactive) | 0.001 (inactive) | 0.011 (inactive)
5 | CSTB (UniProt P04080) | 0.057 (inactive) | 0.009 (inactive) | -0.017 (inactive) | 0.079 (inactive) | -0.022 (inactive) | -0.206 (inactive) | -0.008 (inactive) | -0.004 (inactive) | -0.055 (inactive) | -0.005 (inactive)
6 | DDA1 (UniProt Q9BW61) | 0.003 (inactive) | 0.008 (inactive) | -0.011 (inactive) | -0.056 (inactive) | 0.006 (inactive) | -0.006 (inactive) | -0.008 (inactive) | -0.023 (inactive) | -0.027 (inactive) | 0.023 (inactive)
7 | DPM1 (UniProt O60762) | 0.013 (inactive) | 0.019 (inactive) | 0.028 (inactive) | -0.014 (inactive) | 0.044 (inactive) | 0.057 (inactive) | 0.03 (inactive) | 0.038 (inactive) | 0.019 (inactive) | -0.057 (inactive)
8 | DNAJC24 (UniProt Q6P3W2) | 0 (inactive) | -0.093 (inactive) | 0.062 (inactive) | 0.02 (inactive) | -0.039 (inactive) | -0.042 (inactive) | 0.063 (inactive) | 0.054 (inactive) | -0.041 (inactive) | -0.015 (inactive)
9 | DLG3 isoform 2 (UniProt Q92796) | -0.036 (inactive) | 0.027 (inactive) | -0.062 (inactive) | 0.146 (inactive) | -0.004 (inactive) | -0.007 (inactive) | 0.085 (inactive) | -0.03 (inactive) | -0.031 (inactive) | -0.049 (inactive)
10 | DERA (UniProt Q9Y315) | 0.037 (inactive) | -0.027 (inactive) | 0.057 (inactive) | 0.006 (inactive) | -0.017 (inactive) | -0.008 (inactive) | 0.08 (inactive) | -0.017 (inactive) | -0.021 (inactive) | 0 (inactive)
11 | CMBL (UniProt Q96DG6) | -0.029 (inactive) | 0.054 (inactive) | 0.155 (inactive) | 0.006 (inactive) | -0.025 (inactive) | -0.047 (inactive) | -0.001 (inactive) | -0.027 (inactive) | -0.023 (inactive) | 0.149 (inactive)
12 | DIAPH3 (UniProt Q9NSV4) | -0.019 (inactive) | 0.019 (inactive) | -0.167 (inactive) | -0.021 (inactive) | 0.029 (inactive) | -0.093 (inactive) | -0.041 (inactive) | 0.057 (inactive) | 0.077 (inactive) | 0.019 (inactive)
13 | CNIH4 (UniProt Q9P003) | 0.074 (inactive) | -0.327 (inactive) | 0.132 (inactive) | -0.12 (inactive) | 0.063 (inactive) | -0.068 (inactive) | -0.515 (active) | 0.088 (inactive) | 0.076 (inactive) | -0.136 (inactive)
14 | CLCN3 (UniProt P51790) | 0.15 (inactive) | -0.043 (inactive) | -0.033 (inactive) | 0.117 (inactive) | 0.046 (inactive) | 0.056 (inactive) | -0.097 (inactive) | -0.064 (inactive) | -0.002 (inactive) | 0.071 (inactive)
15 | DEF6 (UniProt Q9H4E7) | -0.058 (inactive) | 0.046 (inactive) | -0.034 (inactive) | 0.033 (inactive) | 0.006 (inactive) | -0.044 (inactive) | 0.027 (inactive) | 0.067 (inactive) | 0.044 (inactive) | -0.01 (inactive)
16 | CSPP1 (UniProt Q1MSJ5) | -0.105 (inactive) | -0.014 (inactive) | 0.046 (inactive) | 0.011 (inactive) | -0.062 (inactive) | 0.026 (inactive) | 0.078 (inactive) | 0.015 (inactive) | -0.227 (inactive) | 0.011 (inactive)
17 | COTL1 (UniProt Q14019) | 0.021 (inactive) | 0.003 (inactive) | 0.024 (inactive) | 0.031 (inactive) | 0.023 (inactive) | 0.017 (inactive) | 0.055 (inactive) | -0.075 (inactive) | -0.028 (inactive) | -0.011 (inactive)
18 | CLUH (UniProt O75153) | 0.009 (inactive) | 0.075 (inactive) | -0.025 (inactive) | -0.007 (inactive) | 0.002 (inactive) | -0.043 (inactive) | 0.007 (inactive) | 0.039 (inactive) | -0.006 (inactive) | 0.004 (inactive)
19 | DICER1 (UniProt Q9UPY3) | 0.014 (inactive) | -0.014 (inactive) | -0.005 (inactive) | 0.045 (inactive) | -0.03 (inactive) | -0.072 (inactive) | 0 (inactive) | 0.051 (inactive) | 0.045 (inactive) | -0.068 (inactive)
20 | DGCR8 (UniProt Q8WYQ5) | -0.01 (inactive) | -0.002 (inactive) | -0.061 (inactive) | -0.029 (inactive) | -0.02 (inactive) | -0.007 (inactive) | 0.03 (inactive) | -0.032 (inactive) | -0.048 (inactive) | 0.003 (inactive)
21 | CTNNBL1 (UniProt Q8WYA6) | -0.034 (inactive) | 0.02 (inactive) | 0.025 (inactive) | -0.013 (inactive) | -0.065 (inactive) | -0.008 (inactive) | -0.019 (inactive) | 0.02 (inactive) | 0.011 (inactive) | -0.138 (inactive)
22 | CLIC2 (UniProt O15247) | 0.029 (inactive) | -0.032 (inactive) | -0.017 (inactive) | 0.004 (inactive) | -0.022 (inactive) | -0.019 (inactive) | -0.024 (inactive) | 0.023 (inactive) | 0.004 (inactive) | -0.005 (inactive)
23 | CUEDC2 (UniProt Q9H467) | -0.038 (inactive) | 0.055 (inactive) | 0.015 (inactive) | 0.028 (inactive) | 0.009 (inactive) | -0.046 (inactive) | 0.009 (inactive) | -0.012 (inactive) | -0.021 (inactive) | 0.016 (inactive)
24 | CKAP5 (UniProt Q14008) | 0 (inactive) | 0.002 (inactive) | -0.024 (inactive) | -0.005 (inactive) | 0.026 (inactive) | -0.03 (inactive) | -0.028 (inactive) | 0.021 (inactive) | 0.01 (inactive) | 0.006 (inactive)
25 | DCP2 (UniProt Q8IU60) | -0.065 (inactive) | -0.051 (inactive) | 0.009 (inactive) | 0.032 (inactive) | -0.018 (inactive) | -0.094 (inactive) | -0.012 (inactive) | 0.014 (inactive) | 0.03 (inactive) | 0.024 (inactive)
26 | CKS1B (UniProt P61024) | -0.03 (inactive) | 0.04 (inactive) | 0.065 (inactive) | -0.066 (inactive) | 0.011 (inactive) | 0.069 (inactive) | 0.106 (inactive) | -0.051 (inactive) | 0 (inactive) | 0.11 (inactive)
27 | DNAAF5 (UniProt Q86Y56) | -0.015 (inactive) | 0.004 (inactive) | -0.118 (inactive) | -0.024 (inactive) | 0.007 (inactive) | -0.1 (inactive) | -0.002 (inactive) | 0.073 (inactive) | 0.006 (inactive) | 0.024 (inactive)
28 | DCTN1 (UniProt Q14203) | 0.008 (inactive) | -0.005 (inactive) | -0.025 (inactive) | 0.012 (inactive) | 0.017 (inactive) | 0.001 (inactive) | -0.001 (inactive) | 0.011 (inactive) | 0.009 (inactive) | -0.007 (inactive)
29 | CTPS2 (UniProt Q9NRF8) | -0.005 (inactive) | 0.006 (inactive) | -0.035 (inactive) | -0.002 (inactive) | 0.01 (inactive) | 0.029 (inactive) | 0.003 (inactive) | 0.001 (inactive) | -0.003 (inactive) | 0.012 (inactive)
30 | DHRS11 (UniProt Q6UWP2) | 0.058 (inactive) | 0.017 (inactive) | -0.018 (inactive) | 0.008 (inactive) | 0.03 (inactive) | 0.024 (inactive) | 0.002 (inactive) | 0.037 (inactive) | 0.002 (inactive) | 0 (inactive)
